From PubChem BioAssay (Tox21)
Calls of active or inactive are those of the source. Calls follow the shape of the dose curve; as a rule, active = well fitted activation curve with a large enough effect in the repeat runs; inconclusive = weak or mixed curves; inactive = flat fitted curve, though single readings scatter.

Test: A CellTox Green Cytotoxicity Assay to monitor cytotoxicity in HEK293 cells - 0 hour (AID 1224869); also: nearly all actives have a fitted effect of over 50% in size
Settings: CellTox Green fluorescence; series mostly up to 76.8 µM; cytotoxicity: at the top concentration
Text: National Center for Advancing Translational Sciences [NCATS]
NIH Chemical Genomics Center [NCGC]
U.S. Environmental Protection Agency [EPA]
National Institutes of Environmental Health Sciences [NIEHS]
National Toxicology Program [NTP]
Cell-based models are critical for drug discovery. Determining the natural cytotoxic effects resulting from test compounds is an essential research activity. A CellTox Green Cytotoxicity Assay to monitor cytotoxicity in real time of continues cell culture during 40 hours of the compound treatment was used to screen Tox21 10K library compounds in Hek293 cells. CellTox Green Cytotoxicity Assay is a nonlytic, homogeneous, biofluorescent method to measure cytotoxicity in cell culture after experimental manipulation. The assay system uses a proprietary asymmetric cyanine dye that is excluded from viable cells but preferentially stains the dead cell's DNA. […] Viable cells produce no appreciable increases in fluorescence. Therefore, the fluorescence signal produced by the binding interaction with dead cell DNA is proportional to cytotoxicity.
The mixture of Hek293 cell suspension and reagents were dispensed at 600cells/6 ul/well in 1536-well tissue culture treated black solid bottom plates using a Multidrop dispenser. After the assay plates were incubated at a 37 C/5% CO2 incubator for 5 hours, 23 nL of compounds dissolved in DMSO, positive and negative controls was transferred to the assay plate by a pintool work station. The plates were incubated at 37 C for 40 hours. The fluorescence intensity were measured at 0h, 8h, 16h, 24h, 32h and 40h time points using ViewLux plate reader during compound treatment.
% is scaled to controls: 0 for no effect and ±100 for the full control effect.

| SMILES | cytotoxicity | outcome |
| --- | --- | --- |
| CCc1cc(OC)c(C[C@H](C)N)cc1OC | 7.19% (inactive) |  |
| CC1=C2[C@H]3OC(=O)[C@@H](C)[C@@H]3CC[C@@]2(C)C=CC1=O | -1.93% [at 35.3 µM] (inactive) |  |
| CCNc1nc(NCC)nc(SC)n1 | -2.55% (inactive) |  |
| COc1cc(CCN)cc(OC)c1OC | 5.37% (inactive) |  |
| COC(=O)c1ccccc1CS(=O)(=O)NC(=O)Nc1nc(OC)cc(OC)n1 | 0.639% (inactive) |  |
| Cc1ccc(S(=O)(=O)N[C@@H](CCCCN)C(=O)CCl)cc1 | -1% [at 35.3 µM] (inactive) |  |
| CCN1CCCC1CNC(=O)C(O)(c1ccccc1)c1ccccc1 (stereo not given) | -2.75% [at 35.3 µM] (inactive) |  |
| N=C(N)[Se] | -5.56% (inactive) |  |
| CCCOC(=O)c1cncn1C(C)c1ccccc1 (stereo not given) | 0.45% [at 35.3 µM] (inactive) |  |
| O=c1[nH]oc2c1CCNC2 | 9.5% [at 35.3 µM] (inactive) |  |
| CS(=O)(=O)c1ccc(C(=O)C2C(=O)CCCC2=O)c(Cl)c1COCC(F)(F)F | 0.669% (inactive) |  |
| C=CC(=O)OCCN(C)C | -2.14% (inactive) |  |
| CON(C)C(=O)Nc1ccc(Br)c(Cl)c1 | -6.78% (inactive) |  |
| O=C(CCl)NCO | 0.0768% (inactive) |  |
| CN(C)CCc1c[nH]c2cccc(OP(=O)(O)O)c12 | -4.51% (inactive) |  |
| CNC(=O)NC(O)C(Cl)(Cl)Cl (stereo not given) | 2.71% [at 35.3 µM] (inactive) |  |
| NNC(N)=O | 1.89% (inactive) |  |
| CCCOC(=O)Cc1ccc(OCC(=O)N(CC)CC)c(OC)c1 | -11.5% [at 35.3 µM] (inactive) |  |
| N[C@@H]1C[C@H]1c1ccccc1 | -5.97% [at 35.3 µM] (inactive) |  |
| CC(C)(N)Cc1ccc(Cl)cc1 | -8.58% [at 35.3 µM] (inactive) |  |

| SMILES | cytotoxicity | outcome |
| --- | --- | --- |
| CNC(=O)Oc1cc(C)c(N(C)C)c(C)c1 | 0.63% (inactive) |  |
| Cc1ccc(Cl)c(O)c1 | -1.23% [at 35.3 µM] (inactive) |  |
| CN1C(=O)COc2c(C(=O)NC3CN4CCC3CC4)cc(Cl)cc21 (stereo not given) | 1.35% [at 35.3 µM] (inactive) |  |
| [P]#[In] | 0.518% (inactive) |  |
| O=C(O)CBr | -3.34% (inactive) |  |
| Brc1c(Br)c(Br)c(Br)c(Br)c1Br | 20.1% [at 6.97 µM] (inactive) |  |
| CC(C)N(Cc1ccccc1)C(=O)C(C)(C)C | 0.739% (inactive) |  |
| C/C(=N\NC(=O)Nc1cc(F)cc(F)c1)c1ncccc1C(=O)O |  | inactive |
| CC(Cc1ccccc1)NCCCCl (stereo not given) | -6.17% [at 35.3 µM] (inactive) |  |
| CC(C)NCC(O)c1ccc([N+](=O)[O-])cc1 (stereo not given) | 0.137% [at 35.3 µM] (inactive) |  |
| O=c1[nH]c2ccccc2o1 | 7.31% (inactive) |  |
| C#CCOC(=O)/C=C(C)/C=C/CC(C)CCCC(C)C (stereo not given) | 0.0038% (inactive) |  |
| O=[N+]([O-])CCO | -7.35% (inactive) |  |
| COC[C@@H](NC(C)=O)C(=O)NCc1ccccc1 | 3.38% [at 35.3 µM] (inactive) |  |
| O=P(O)(O)CN(CP(=O)(O)O)CP(=O)(O)O | 9.86% [at 15.8 µM] (inactive) |  |
| COc1ccc(C=O)cc1O | -11.9% (inactive) |  |
| NNCc1ccccc1 | 2.7% (inactive) |  |
| C[N+]1(C)CCCCC1 | -4.11% (inactive) |  |
| O=P(O)(O)c1ccccc1 | 0.044% (inactive) |  |
| O=C(Cl)/C=C/C(=O)Cl | -7.7% (inactive) |  |
